# Results published in PubChem BioAssay (Tox21).
# Inconclusive results are not listed. Active and inactive are the calls of the source. The call rests on the fitted dose curve; in most records, active means well fitted activation curve with a large enough effect in the signal ratio in the repeat runs (not every such curve was filed as active); inconclusive means weak or mixed curves; inactive means flat fitted curve, though single readings scatter; the % refers to the signal ratio.
# Assay: qHTS assay to identify small molecule agonists of H2AX (AID 1224845)
# Details: CHO-K1 phospho-H2AX Ser139 HTRF, 3 h; series mostly up to 154 µM
# Excerpt: National Center for Advancing Translational Sciences [NCATS]
# NIH Chemical Genomics Center [NCGC]
# U.S. Environmental Protection Agency [EPA]
# National Institutes of Environmental Health Sciences [NIEHS]
# National Toxicology Program [NTP]
# U.S. Food and Drug Administration [FDA]
# HTRF phospho-H2AX (Ser139) assay (Cisbio Bioassays, US) enables the quantitative detection of the histone variant H2AX when phosphorylated on serine 139. When double-stranded DNA breaks, either by ionizing radiation or endogenous physiological processes, H2AX becomes phosphorylated at Ser139. This phospho-Ser139 serves as a sensitive biomarker for the detection of such breaks, localizing the site of DNA repair. So, HTRF phospho-H2AX Ser139 is a pertinent assay to study genome stability, the cell cycle, DNA repair, and it serves as a biomarker for cancer, and to understand aging. Wild type CHO-K1 cells were used to identify the inducers of Phospho-H2AX Ser 139 from the Tox21 10K compound collections.
# Tox21 Assay Protocol Summary:
# The CHO-K1 cells suspended in culture medium containing 10% FBS were dispensed at 1000 cells/ 3 ul/well in 1536-well white wall/solid bottom plates (Greiner Bio-One North America, NC) using a Multidrop Combi (Thermo Fisher Scientific Inc., Waltham, MA). After the assay plates were incubated at 37C overnight, 23 nl of compounds at 15 concentrations (from 5-48 columns) or positive control (from 1 to 4 columns) were transferred to the assay plates using a Pintool station (Wako, San Diego, CA) into each well resulting in a final DMSO concentration of 0.76%. After 3hr incubation at 37C, 1 uL/well Supplemented Lysis buffer (diluted 100 fold blocking reagent in lysis buffer) (HTRF Phospho-H2A.X (S139) Assay kit from Cisbio US Inc., Bedford, MA) was added using a Flying Reagent Dispenser (FRD) (Aurora Discovery, CA). After 10sec spin at 1000 rpm in a plate centrifuge, the assay plates were incubated at room temperature for 30 min. Then followed by the addition of 1 uL/well detection buffer (containing a mixture of two antibodies, one labeled with cryptate, Anti pH2AX (S139)-K and another labeled with d2, Anti H2AX-d2) using FRD. After incubation at room temperature for 24 hr, the time resolved fluorescence at excitation 320 nm and emissions at 665 nm and 620 nm was measured using an Envision plate reader (PerkinElmer, Waltham, MA).
row,Compound,outcome
1,Cc1ccc(C)c(OCCCC(C)(C)C(=O)O)c1,inactive
2,O=C(O)/C=C\C(=O)O,inactive
3,CC(=O)NS(=O)(=O)c1ccc(N)cc1,inactive
4,O=C(O)c1cccnc1,inactive
5,CC(=O)OCC(COC(C)=O)OC(C)=O,inactive
6,Cc1cc(=O)n(-c2ccccc2)n1C,inactive
7,N=C(N)c1ccc(OCCCCCOc2ccc(C(=N)N)cc2)cc1,inactive
8,O=C(O)CCCCCCCC(=O)O,inactive
9,CC1(C)[C@@H]2CC[C@@]1(C)C(=O)C2,inactive
10,Nc1ccc(C(=O)O)cc1,inactive
11,NC(N)=NC(=O)c1nc(Cl)c(N)nc1N,inactive
12,Nc1ccc(S(=O)(=O)c2ccc(N)cc2)cc1,inactive
13,COc1ccc2[nH]cc(CCNC(C)=O)c2c1,inactive
14,CC(C)(Oc1ccc(C2CC2(Cl)Cl)cc1)C(=O)O (stereo not given),inactive
15,O=c1ccc2ccccc2o1,inactive
16,O=c1cc[nH]c(=S)[nH]1,inactive
17,O=C(c1ccccc1)c1ccccc1,inactive
18,OCCc1ccccc1,inactive
19,NC(=O)NC1NC(=O)NC1=O (stereo not given),inactive
20,CC(O)CN(CCN(CC(C)O)CC(C)O)CC(C)O (stereo not given),inactive

row,Compound,outcome
1,CC(O)CO (stereo not given),inactive
2,O=S(=O)(O)NC1CCCCC1,inactive
3,c1ccc2[nH]ccc2c1,inactive
4,Cn1cc[nH]c1=S,inactive
5,Cc1ccccc1C(OCCN(C)C)c1ccccc1 (stereo not given),inactive
6,CCCC(O)C(CC)CO (stereo not given),inactive
7,O=S(=O)(O)c1ccc2cc(O)ccc2c1,inactive
8,O=NO,inactive
9,O=C(O)C(=O)O,inactive
10,NS(=O)(=O)c1cc(C(=O)O)c(NCc2ccco2)cc1Cl,inactive
11,CC(=O)Nc1nnc(S(N)(=O)=O)s1,inactive
12,O=C(O)CCC(=O)O,inactive
13,CCCCCCCCCCCCCCCC(=O)O,inactive
14,Cc1ccc(O)cc1,inactive
15,Cn1c(=O)c2[nH]cnc2n(C)c1=O,inactive
16,C[C@]12C=CC(=O)C=C1CC[C@@H]1[C@@H]2[C@@H](O)C[C@@]2(C)[C@H]1CC[C@]2(O)C(=O)CO,inactive
17,NC(N)=O,inactive
18,CCCNC(=O)NS(=O)(=O)c1ccc(Cl)cc1,inactive
19,O=C(C1CCCCC1)N1CC(=O)N2CCc3ccccc3C2C1 (stereo not given),inactive
20,O=C1CN(/N=C/c2ccc([N+](=O)[O-])o2)C(=O)N1,inactive
